Compounds with a hit are over-represented: about 5.4% of the library has one in this group of screens.
FMDV antiviral – blocks foot and mouth disease virus | FMDV antiviral cell-based qHTS | Potency, µM (series often up to 57.9 µM), for inactives: at the highest dose activity change, negative = inhibition, most hits filed as inhibitors | actives 1.2% (n = 410,000) | AID 1159524; calls by dose curve; tested in HEK293T cells; further: read-out not given here; nearly all actives have a fitted effect of over 45% in size
VACV Venus inh – vaccinia inhibition (Venus reporter); AID 720580; actives 0.46% (n = 330,000); Potency, µM (series often up to 36.5 µM), for the others: at the highest dose activity change, negative = inhibition, most hits filed as inhibitors; Vaccinia virus Venus reporter expression, fluorescence; calls by dose curve; tested in A549 cells; further: nearly all actives have a fitted effect of over 30% in size
VACV mCherry inh – inhibitors of vaccinia virus infection (mCherry reporter signal) | Vaccinia virus mCherry reporter infection, fluorescence | Potency, µM (doses to about 36.5 µM), for the others: at the top dose activity change, negative = inhibition, most hits filed as inhibitors | actives 0.63% (n = 310,000) | AID 720579; calls by dose curve; tested in A549 cells; further: nearly all actives have a fitted effect of over 35% in size
Sm TGR inh – inhibitors of Schistosoma mansoni thioredoxin glutathione reductase; Potency, µM (series often up to 114 µM), for inactives: at the top dose activity change, negative = inhibition, actives largely listed as inhibitors; actives 3% (n = 360,000); purified TGR, DTNB reduction, TNB absorbance 405 nm; AID 485364; Q962Y6; active means well fitted inhibition curve with a large enough effect; inconclusive means small, poorly fitted or top-dose-only effect; inactive means no such curve, though single readings can be large or run the other way; further: nearly all actives have a fitted effect of over 60% in size
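TGR 20 nM + NADPH 100 uM (dispensed conc.), cpd preinc 15 min RT; start with NADPH (500 uM addition) then DTNB (15 mM addition). Kinetic TNB absorbance, 405 nm filter. Four-parameter Hill fit across titration.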
Lassa entry inh – Lassa virus entry inhibition; Lassa virus pseudotype entry inhibition, cell reporter; Potency, µM (highest dose often 37.9 µM), inactives show at the highest dose activity change, negative = inhibition, most hits filed as inhibitors; actives 1.2% (n = 300,000); AID 540256; calls by dose curve; tested in HEK293 cells; further: nearly all actives have a fitted effect of over 50% in size
Marburg entry inh – inhibitors of Marburg virus binding or cell entry. Marburg virus pseudotyped entry inhibition, cell reporter. actives 1.8% (n = 300,000). Potency, µM (top dose mostly 37.8 µM), for the others: at the highest dose activity change, negative = inhibition, actives largely listed as inhibitors; calls by dose curve; tested in HEK293 cells
Active calls of the source: *; i = inactive; ? = inconclusive; / = no result shown; [ ] = dose if it differs, or a comment. On the % scale 0 is the no-effect control and ±100 the full control effect; potency means the concentration at half of the fitted maximal effect.

SMILES | FMDV antiviral | VACV Venus inh | VACV mCherry inh | Sm TGR inh | Lassa entry inh | Marburg entry inh
CCCc1c(C(=O)N/N=C(\C)c2ccccc2O)nnn1-c1nonc1N | -9% | -17% | ? | / | / | /
CN(Cc1ccco1)C(=O)c1cc(NC(=O)C2CCC2)c2c(c1)nc(-c1ccncc1)n2C | 1% | -7% | -7% | / | / | /
COc1ccc(CN2CCc3nc(N4CCN(c5ccc(F)cc5)CC4)ncc3C2)c(OC)c1OC | 20µM* | ? | ? | 0% | ? | /
N/C(=N\OC(=O)c1ccccc1Cl)c1ccccn1 | -89% | / | / | 1% | 2.1µM* | ?
Cc1cc(Nc2cccc(O)c2)c2cccc(Br)c2n1 | -23% | -9% | -16% | 2% | 18%[46.1 µM] | 1%[46.1 µM]
Cc1ccc(C)c2c1CCC(=Cc1ccccc1[N+](=O)[O-])C2=O | -16% | -12% | -18% | / | / | /
COc1ccc(CN2C(=O)C(C)N(C(=O)c3c(F)cccc3F)c3ccccc32)cc1 (centres undefined) | 35µM* | / | / | 0% | / | /
COc1ccccc1CNC(=O)C(=O)NCCC1CCCCN1S(=O)(=O)c1cccs1 (centres undefined) | ? | ? | ? | -5% | ? | ?
COc1ccc(N=C/C=C2\C=C(c3ccccc3)OC(C)(C)O2)cc1 | 35% | / | / | 40µM* | -24% | ?
Cc1ccccc1C1(CC(=O)N2CCOCC2)CC(=O)N(Cc2cccnc2)C1=O (centres undefined) | -13% | 0% | -5% | / | / | /
O=C1NNC(c2ccccc2)=N/C1=C\c1ccco1 | -19% | -8% | i | 20µM* | 11%[46.1 µM] | 3%[46.1 µM]
CC(=NNC(=S)N1CC2CCC(CC2)C1)c1cccc(C)n1 | -8% | ? | 4µM* | / | ? | ?
O=S(=O)(c1ccc(Cl)cc1)N1CCN(Cc2ccc(O)c3ncccc23)CC1 | -16% | ? | ? | ? | ? | 13µM*
C=CCN1c2ccccc2[C@]23CCC(=O)N(CCOC)C2=NC(C(=O)OC)=C(C(=O)OC)[C@H]13 | / | / | / | / | ? | 13%[14.2 µM]
CC(C)N(Cc1c(O)ccc2c(=O)c(-c3ccc(Cl)cc3)coc12)C(C)C | 27% | / | / | 40µM* | / | /
CCOC(=O)c1ccc(NC(=S)N(CCCN2CCCC2)Cc2cccs2)cc1 | 41% | -16% | -17% | 21% | / | ?
Cc1ccc2ccccc2[n+]1CCCCI | / | -9% | -9% | / | / | /
CCCN1CCc2c(sc(NC(=O)c3ccc(S(=O)(=O)N4CCCC4)cc3)c2C(N)=O)C1 | -27% | / | / | -18% | / | /
O=C1c2cc(O)c(O)cc2OC(c2ccc(O)c(O)c2)C1O (centres undefined) | -9% | -11% | -12% | / | 2%[46.1 µM] | 28%
Cc1cc(C)nc(N/N=C/c2ccccc2)n1 | 43% | / | / | -9% | 6% | 17%
O=c1/c(=C/c2ccccn2)sc2nc3ccccc3n12 | 10µM* | 4% | -9% | 2% | -10% | ?
COc1ccc(NC(=O)/C(C#N)=C\c2ccc(N3CCOCC3)o2)cc1 | 13% | 79% | ? | 45µM* | ? | ?
Cc1ccc2c(C(=O)CN3CCC(C(N)=O)CC3)c(C)[nH]c2c1 | / | / | / | 35µM* | / | /
CC(=O)O[C@H]1C[C@H](O[C@H]2[C@@H](O)C[C@H](O[C@H]3[C@@H](O)C[C@H](O[C@H]4CC[C@@]5(C)[C@H](CC[C@@H]6[C@@H]5C[C@@H](O)[C@]5(C)[C@@H](C7=CC(=O)OC7)CC[C@]65O)C4)O[C@@H]3C)O[C@@H]2C)O[C@H](C)[C@H]1O[C@@H]1O[C@H](CO)[C@@H](O)[C@H](O)[C@H]1O | ? | 2.5µM* | ? | / | / | /
COc1ccc(-c2c(C)nn3c(N4CCN(c5ccccc5)CC4)cc(C)nc23)cc1OC | -17% | -3% | -4% | -7% | 0%[46.1 µM] | 5%[46.1 µM]
CCN(CC)c1ccc(/C=N/NC(=O)C(O)(c2ccccc2)c2ccccc2)o1 | / | / | / | 14µM* | -18% | -26%
COc1cc(CN2CC(=O)N(c3ccccc3Cl)C2=S)cc(OC)c1OC | 32µM* | -13% | i | -2% | ? | ?
O=C(N/N=C/c1ccc([N+](=O)[O-])s1)c1ccncc1 | -30% | 11µM* | ? | ? | 30%[46.1 µM] | ?
Cc1ccc(Cc2nc3ccccc3nc2SCC(=O)N2CCCCC2C)cc1 (centres undefined) | ? | -15% | -8% | 0% | ? | /
